We go through 14 sequences from article PMC11006913.

Assay in all cases: PBM; 200 nM protein, PBS
Common to all, as to settings: dsDNA, one strand shown

Assay [1] concerns the target CRX (Homo sapiens, UniProt O43186 26-111).
In assay [2] the target is CRX (Homo sapiens, UniProt O43186 26-111, E42D).
The target in assay [3] is CRX (Homo sapiens, UniProt O43186 26-111, R41L).
Assay [4] deals with T1, NKX2-4 (Homo sapiens, UniProt Q9H2Z4 175-261, P217L).
T1 sequence: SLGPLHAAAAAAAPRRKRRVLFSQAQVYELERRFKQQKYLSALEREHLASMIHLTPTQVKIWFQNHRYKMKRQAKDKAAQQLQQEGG

In assay [5] the target is HOXB9 (Homo sapiens, UniProt P17482 171-250, T197M).
Sequence of HOXB9 (Homo sapiens, UniProt P17482 171-250, T197M) (P17482 171-250 T197M): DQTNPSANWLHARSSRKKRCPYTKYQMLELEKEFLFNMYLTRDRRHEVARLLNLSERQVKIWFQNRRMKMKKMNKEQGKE
In assay [6] the target is T2, NKX2-4 (Homo sapiens, UniProt Q9H2Z4 175-261, T231S).
T2 sequence: T1 sequence with L43P, T57S

Assay [7] deals with T3, NKX2-4 (Homo sapiens, UniProt Q9H2Z4 175-261).
T3 sequence: T1 sequence with L43P

The target in assay [8] is HOXB9 (Homo sapiens, UniProt P17482 171-250).
Sequence of HOXB9 (Homo sapiens, UniProt P17482 171-250) (P17482 171-250): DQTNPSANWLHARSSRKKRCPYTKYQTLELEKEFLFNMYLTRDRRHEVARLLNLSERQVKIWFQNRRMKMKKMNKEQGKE
Assay [9] has as its target T4, NKX2-4 (Homo sapiens, UniProt Q9H2Z4 175-261, R246Q).
T4 sequence: T1 sequence with L43P, R72Q

Assay [10] deals with HOXB9 (Homo sapiens, UniProt P17482 171-250, R186Q).
Sequence of HOXB9 (Homo sapiens, UniProt P17482 171-250, R186Q) (P17482 171-250 R186Q): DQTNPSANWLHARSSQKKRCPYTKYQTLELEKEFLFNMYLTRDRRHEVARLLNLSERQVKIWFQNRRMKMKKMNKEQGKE
The next assay has as its target PITX2 (Homo sapiens, UniProt Q99697 72-157).
The next assay addresses HOXB6 (Homo sapiens, UniProt P17509 132-218).
Assay [11] addresses HOXD13 (Homo sapiens, UniProt P35453 263-343, T313R).
Assay [12] deals with HOXD13 (Homo sapiens, UniProt P35453 263-343).
Sequence of HOXD13 (Homo sapiens, UniProt P35453 263-343) (P35453 263-343): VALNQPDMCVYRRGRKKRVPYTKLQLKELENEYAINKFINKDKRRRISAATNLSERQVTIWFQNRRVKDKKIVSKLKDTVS
Assay [13] concerns the target HOXD13 (Homo sapiens, UniProt P35453 263-343, T313A).
Assay [14] deals with HOXC9 (Homo sapiens, UniProt P31274 178-260, K195R).
Sequence of HOXC9 (Homo sapiens, UniProt P31274 178-260, K195R) (P31274 178-260 K195R): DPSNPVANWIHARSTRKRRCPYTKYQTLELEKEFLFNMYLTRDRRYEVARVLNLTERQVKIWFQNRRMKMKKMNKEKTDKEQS
The target in another assay is T5, NKX2-6 (Homo sapiens, UniProt A6NCS4 118-204, R150C).
T5 sequence: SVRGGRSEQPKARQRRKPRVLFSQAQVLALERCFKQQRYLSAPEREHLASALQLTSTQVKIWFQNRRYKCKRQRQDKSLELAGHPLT

The target of assay [15] is HOXC9 (Homo sapiens, UniProt P31274 178-260).
Sequence of HOXC9 (Homo sapiens, UniProt P31274 178-260) (P31274 178-260): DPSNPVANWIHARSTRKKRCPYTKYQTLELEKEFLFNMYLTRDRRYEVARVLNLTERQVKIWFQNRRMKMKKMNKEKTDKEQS
The target of assay [16] is ALX1 (Homo sapiens, UniProt Q15699 118-204, L144V).
Sequence of ALX1 (Homo sapiens, UniProt Q15699 118-204, L144V) (Q15699 118-204 L144V): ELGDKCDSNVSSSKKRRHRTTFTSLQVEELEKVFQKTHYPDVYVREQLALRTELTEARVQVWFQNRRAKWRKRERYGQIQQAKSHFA
The target of assay [17] is HOXC9 (Homo sapiens, UniProt P31274 178-260, R193K).
Sequence of HOXC9 (Homo sapiens, UniProt P31274 178-260, R193K) (P31274 178-260 R193K): as the sequence (P31274 178-260) above, with R16K counted along it
Assay [18] has as its target ALX1 (Homo sapiens, UniProt Q15699 118-204, L144R).
Assay [19] has as its target HOXC9 (Homo sapiens, UniProt P31274 178-260, R222W).
The target of assay [20] is ALX1 (Homo sapiens, UniProt Q15699 118-204).
Sequence of ALX1 (Homo sapiens, UniProt Q15699 118-204) (Q15699 118-204): as the sequence (Q15699 118-204 L144V) above, with V27L counted along it

Positions count from the first letter of the chain named.

Sequence of CRX (Homo sapiens, UniProt O43186 26-111, E42D) (O43186 26-111 E42D): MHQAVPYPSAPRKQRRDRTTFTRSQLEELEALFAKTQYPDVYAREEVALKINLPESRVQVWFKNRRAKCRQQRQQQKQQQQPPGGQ
Sequence of CRX (Homo sapiens, UniProt O43186 26-111) (O43186 26-111): as the sequence (O43186 26-111 E42D) above, with D17E counted along it
Sequence of CRX (Homo sapiens, UniProt O43186 26-111, R41L) (O43186 26-111 R41L): as the sequence (O43186 26-111 E42D) above, with R16L, D17E counted along it
Sequence of ALX1 (Homo sapiens, UniProt Q15699 118-204, L144R) (Q15699 118-204 L144R): as the sequence (Q15699 118-204 L144V) above, with V27R counted along it
Sequence of HOXD13 (Homo sapiens, UniProt P35453 263-343, T313A) (P35453 263-343 T313A): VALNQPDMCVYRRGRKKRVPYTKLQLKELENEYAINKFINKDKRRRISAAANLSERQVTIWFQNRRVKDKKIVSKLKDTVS
Sequence of HOXD13 (Homo sapiens, UniProt P35453 263-343, T313R) (P35453 263-343 T313R): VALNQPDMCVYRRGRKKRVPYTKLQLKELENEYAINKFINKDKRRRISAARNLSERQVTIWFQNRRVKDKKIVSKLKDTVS
Sequence of HOXC9 (Homo sapiens, UniProt P31274 178-260, R222W) (P31274 178-260 R222W): as the sequence (P31274 178-260) above, with R45W counted along it
Sequence of HOXB6 (P17509 132-218): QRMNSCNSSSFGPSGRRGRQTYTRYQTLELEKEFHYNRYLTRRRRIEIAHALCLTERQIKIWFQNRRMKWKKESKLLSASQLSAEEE

CCGGATAA: the binding signal with CRX [1] is 11.5 upbm affinity estimate (log intensity, higher = more binding, comparable within an allelic series); in the assay with CRX [2] it was 11.3 upbm affinity estimate (log intensity, higher = more binding, comparable within an allelic series); in the assay with CRX [3], 10.9 upbm affinity estimate (log intensity, higher = more binding, comparable within an allelic series).
As for CTGGGGGC, the binding signal with NKX2-4 [4] is 9.39 upbm affinity estimate (log intensity, higher = more binding, comparable within an allelic series); with HOXB9 [5] it was 8.38 upbm affinity estimate (log intensity, higher = more binding, comparable within an allelic series); with NKX2-4 [6], 9.45 upbm affinity estimate (log intensity, higher = more binding, comparable within an allelic series); with NKX2-4 [7], 9.5 upbm affinity estimate (log intensity, higher = more binding, comparable within an allelic series); with HOXB9 [8], 8.3 upbm affinity estimate (log intensity, higher = more binding, comparable within an allelic series); in the assay with NKX2-4 [9] it was 9.37 upbm affinity estimate (log intensity, higher = more binding, comparable within an allelic series). In addition, the binding signal in the assay with HOXB9 [10] is 8.44 upbm affinity estimate (log intensity, higher = more binding, comparable within an allelic series).
For the sequence AGAGGGCC, the binding signal was 11.7 upbm affinity estimate (log intensity, higher = more binding, comparable within an allelic series) in the assay with NKX2-4 [4]; 8.51 upbm affinity estimate (log intensity, higher = more binding, comparable within an allelic series) with HOXB9 [5]; 12 upbm affinity estimate (log intensity, higher = more binding, comparable within an allelic series) in the assay with NKX2-4 [6]; 11.7 upbm affinity estimate (log intensity, higher = more binding, comparable within an allelic series) in the assay with NKX2-4 [7]; 8.69 upbm affinity estimate (log intensity, higher = more binding, comparable within an allelic series) with HOXB9 [8]; 11.9 upbm affinity estimate (log intensity, higher = more binding, comparable within an allelic series) in the assay with NKX2-4 [9]. Besides, the binding signal with HOXB9 [10] was 8.57 upbm affinity estimate (log intensity, higher = more binding, comparable within an allelic series).
In the case of AGATTAGG, the binding signal is 12.7 upbm affinity estimate (log intensity, higher = more binding, comparable within an allelic series) in the assay with CRX [1]; 12.3 upbm affinity estimate (log intensity, higher = more binding, comparable within an allelic series) in the assay with PITX2; 12.2 upbm affinity estimate (log intensity, higher = more binding, comparable within an allelic series) with CRX [3].
Consider CCACCGAG, for which the binding signal in the assay with CRX [1] was 8.14 upbm affinity estimate (log intensity, higher = more binding, comparable within an allelic series); with CRX [2], 8.21 upbm affinity estimate (log intensity, higher = more binding, comparable within an allelic series); with CRX [3], 8.2 upbm affinity estimate (log intensity, higher = more binding, comparable within an allelic series).
Regarding ATAATATC, the binding signal in the assay with CRX [1] was 11.2 upbm affinity estimate (log intensity, higher = more binding, comparable within an allelic series); with CRX [2] it was 10.9 upbm affinity estimate (log intensity, higher = more binding, comparable within an allelic series); with CRX [3], 10.8 upbm affinity estimate (log intensity, higher = more binding, comparable within an allelic series); in the assay with HOXB6, 10.8 upbm affinity estimate (log intensity, higher = more binding, comparable within an allelic series).
GATAAACC: the binding signal with CRX [1] was 11.4 upbm affinity estimate (log intensity, higher = more binding, comparable within an allelic series); in the assay with CRX [2], 11.1 upbm affinity estimate (log intensity, higher = more binding, comparable within an allelic series); in the assay with CRX [3], 10.9 upbm affinity estimate (log intensity, higher = more binding, comparable within an allelic series).
For the sequence AGATTAAC, the binding signal is 12.9 upbm affinity estimate (log intensity, higher = more binding, comparable within an allelic series) with CRX [1]; 12.7 upbm affinity estimate (log intensity, higher = more binding, comparable within an allelic series) with PITX2; 12.6 upbm affinity estimate (log intensity, higher = more binding, comparable within an allelic series) with CRX [3].
GCGCCGCC: the binding signal with NKX2-4 [4] is 9.93 upbm affinity estimate (log intensity, higher = more binding, comparable within an allelic series); with HOXB9 [5], 8.49 upbm affinity estimate (log intensity, higher = more binding, comparable within an allelic series); in the assay with NKX2-4 [6], 9.45 upbm affinity estimate (log intensity, higher = more binding, comparable within an allelic series); with NKX2-4 [7], 9.72 upbm affinity estimate (log intensity, higher = more binding, comparable within an allelic series); in the assay with HOXB9 [8], 8.66 upbm affinity estimate (log intensity, higher = more binding, comparable within an allelic series); in the assay with HOXD13 [11] it was 9.49 upbm affinity estimate (log intensity, higher = more binding, comparable within an allelic series). The binding signal is 9.76 upbm affinity estimate (log intensity, higher = more binding, comparable within an allelic series) in the assay with HOXD13 [12]; 9.62 upbm affinity estimate (log intensity, higher = more binding, comparable within an allelic series) with NKX2-4 [9]; 9.79 upbm affinity estimate (log intensity, higher = more binding, comparable within an allelic series) in the assay with HOXD13 [13]; 8.63 upbm affinity estimate (log intensity, higher = more binding, comparable within an allelic series) with HOXB9 [10].
Consider AGATAATC, for which the binding signal was 12.9 upbm affinity estimate (log intensity, higher = more binding, comparable within an allelic series) with CRX [1]; 12.7 upbm affinity estimate (log intensity, higher = more binding, comparable within an allelic series) with CRX [2]; 12.7 upbm affinity estimate (log intensity, higher = more binding, comparable within an allelic series) with CRX [3].
On to GCTGCCGA, for which the binding signal is 9.14 upbm affinity estimate (log intensity, higher = more binding, comparable within an allelic series) with NKX2-4 [4]; 9.65 upbm affinity estimate (log intensity, higher = more binding, comparable within an allelic series) with HOXC9 [14]; 9.11 upbm affinity estimate (log intensity, higher = more binding, comparable within an allelic series) with NKX2-4 [6]; 9.11 upbm affinity estimate (log intensity, higher = more binding, comparable within an allelic series) in the assay with NKX2-4 [7]; 9.17 upbm affinity estimate (log intensity, higher = more binding, comparable within an allelic series) in the assay with NKX2-6; 9.69 upbm affinity estimate (log intensity, higher = more binding, comparable within an allelic series) in the assay with HOXC9 [15]. Moreover, the binding signal was 6.5 upbm affinity estimate (log intensity, higher = more binding, comparable within an allelic series) with ALX1 [16]; 9.57 upbm affinity estimate (log intensity, higher = more binding, comparable within an allelic series) with HOXC9 [17]; 6.4 upbm affinity estimate (log intensity, higher = more binding, comparable within an allelic series) with ALX1 [18]; 9.29 upbm affinity estimate (log intensity, higher = more binding, comparable within an allelic series) in the assay with NKX2-4 [9]; 9.8 upbm affinity estimate (log intensity, higher = more binding, comparable within an allelic series) with HOXC9 [19]; 6.43 upbm affinity estimate (log intensity, higher = more binding, comparable within an allelic series) in the assay with ALX1 [20].
For the sequence TAATCCAA, the binding signal with CRX [1] is 13 upbm affinity estimate (log intensity, higher = more binding, comparable within an allelic series); in the assay with CRX [2], 13 upbm affinity estimate (log intensity, higher = more binding, comparable within an allelic series); with CRX [3], 12.8 upbm affinity estimate (log intensity, higher = more binding, comparable within an allelic series).
For ACCCAGTG, the binding signal with CRX [1] was 8.01 upbm affinity estimate (log intensity, higher = more binding, comparable within an allelic series); with CRX [2], 8.16 upbm affinity estimate (log intensity, higher = more binding, comparable within an allelic series); with CRX [3] it was 8.13 upbm affinity estimate (log intensity, higher = more binding, comparable within an allelic series).
With GCCAATCC, the binding signal with CRX [1] is 10.4 upbm affinity estimate (log intensity, higher = more binding, comparable within an allelic series); in the assay with CRX [2], 10.3 upbm affinity estimate (log intensity, higher = more binding, comparable within an allelic series); with CRX [3] it was 10.1 upbm affinity estimate (log intensity, higher = more binding, comparable within an allelic series).
